Compound activity (PubChem)
Shown are actives, neighbours in structure and some others; about 3.6% of the full set was active somewhere.
Pf apPOL block = Pf-apPOL DNA polymerase inhibition | Recombinant Pf-apPOL, molecular beacon fluorescence, 1.5 h | inhibition, % at 10 µM | 210,000 compounds, 0.25% hits | AID 1794808
mHTT CaM bind = disrupts binding of mutant huntingtin to calmodulin. P42858. AID 1671202. AlphaScreen His-mHTT/GST-CaM binding, luminescence. inhibition, % at 15 µM. 190,000 compounds, 3.6% hits;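 also: 0% = both proteins with DMSO and 100% = one protein alone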
Starred values were filed as active, the others as inactive; . = not tested or not shown. Rule as the data show it: active = inhibition above about 50%; inactive = the rest.

SMILES	Pf apPOL block	mHTT CaM bind
COc1ccc(OC)c(C=C2Oc3c(ccc4c3CN(Cc3ccco3)CO4)C2=O)c1	-8	16
CCC(=O)N1CCN(c2ccccc2CC)C(=O)C1C (stereo not drawn)	0	-9
O=C(c1ccsc1)N1CCCN(C2CCN(Cc3ccc(F)cc3)C2=O)CC1 (stereo not drawn)	-1	19
COc1ccc2c(c1)NC1(CCN(C(=O)COc3ccc(F)cc3)CC1)c1cccn1-2	1	96*
COc1cc(OC)c(OC)cc1C=C1Oc2c(ccc3c2CN(Cc2ccccn2)CO3)C1=O	-52	97*
Nc1nc2ccccc2n1CCOc1ccc(Cl)cc1	-2	43
O=C1Nc2ccc(Br)cc2/C1=C/c1ccc(Cl)cc1Cl	-6	52*
N#CC1=C(N)Oc2cc(O)ccc2C1c1ccccc1Br (stereo not drawn)	-10	11
Nc1cc(Oc2ccc(O)c(N)c2)ccc1O	3	90*
CCOC(=O)N1CCC2(CC1)N=C(c1ccc(C)cc1)CC(c1cc(Cl)ccc1O)N2 (stereo not drawn)	3	3
Cc1ccc(S(=O)(=O)N2CCc3c(c(-c4nc(C5CC5)no4)nn3C)C2)cc1	0	14
COc1ccccc1N1CCN(C/C=C/c2ccc(N(C)C)cc2)CC1	-9	62*
CSC1=N/C(=C\c2cc(Br)ccc2OCC(=O)O)C(=O)S1	-3	68*
O=C(Nc1ccccc1)Nc1nnc(-c2cccc(F)c2)s1	2	6
O=C(Cc1csc(Nc2ncccn2)n1)NCc1cccs1	-2	-7
C[C@@H](c1ccccc1)N1C[C@H](COCc2ccccc2)Oc2cc(N3CC[C@H](N(C)C)C3)ccc2S1(=O)=O	-6	100*
C=CCn1c(NC(=O)c2ccccc2)nc2ccccc21	1	54*
CCc1cc(C(=O)COc2ccc(F)cc2)c(O)cc1O	-4	-1
OC(COc1ccc(I)cc1)Cn1cnc2ccccc21 (stereo not drawn)	-4	86*
CCCc1ccc(Oc2c(C)oc3c(C)c(O)ccc3c2=O)cc1	-11	2
Nc1ccc(C23CC4CC(CC(C4)C2)C3)cc1	-8	58*
COc1ccc(CNCc2ccc3nccnc3c2)c(OC)c1	-6	3
O=C(NCc1ccccn1)C(=O)Nc1cccc(C(F)(F)F)c1	-4	-2
C=CCn1c(=O)c(-c2nc3ccccc3c(=O)[nH]2)c(O)c2ccccc21	-4	-4
CN1CCC2(CC1)Oc1ccc(Cl)cc1C1CC(c3ccc(Cl)cc3)=NN12 (stereo not drawn)	.	24
SMILES	Pf apPOL block	mHTT CaM bind
CN(C)c1ccc(CNC(=O)C2CCN(c3nc4cccnc4s3)CC2)cc1	-4	-4
Cc1ccc(C)c(NS(=O)(=O)c2ccc(NS(=O)(=O)c3ccc4c(c3)OCCO4)cc2)c1	-6	5
CC(=O)N1CCC(CCOc2cccc(F)c2)CC1	-3	-3
CCCCCC(=O)Nc1cc(C(F)(F)F)ccc1Cl	1	-32
Cc1ccc[n+](C2C(c3ccc([N+](=O)[O-])cc3)C(C#N)=C(S)NC2(O)C2CC2)c1 (stereo not drawn)	-1	84*
CN(Cc1ccccc1)C(=O)C1CCCN(c2ncccc2-c2noc(C3CCC3)n2)C1 (stereo not drawn)	-6	11
CCSC1=N/C(=C/c2ccc(N(CC)CC)cc2OC)C(=O)S1	-47	84*
CC1C(=O)N(c2ccc3c(c2)OCO3)CCN1C(=O)c1ccc(Cl)cc1Cl (stereo not drawn)	-4	4
CCN(CCCNC(=O)c1ccc2c(c1)NC(=O)C1CCCN21)Cc1ccccc1 (stereo not drawn)	50*	19
COc1cccc(-n2c(=O)c3sccc3n(CC(=O)Nc3ccc(F)cc3)c2=O)c1	-6	2
O=C(c1ccc(F)cc1)N1CCN(c2nc(CN3CCCC3)cs2)CC1	0	9
CCN1CCN(Cc2c(O)ccc3c2OC(=CC=Cc2ccccc2OC)C3=O)CC1	-8	42
CCCCNC(=O)C1CCc2nc(N3CCN(C(C)=O)CC3)sc2C1 (stereo not drawn)	0	0
Cc1cccc(CNC(=O)c2nn(C)c3c2CN(C(=O)CSc2ccccc2)CC3)c1	-7	66*
O=C1c2ccccc2C2NCCCN12 (stereo not drawn)	-4	.
O=C(/C=C/c1ccccc1)Nc1c2c(nn1-c1ccc(F)cc1)CSC2	-9	76*
Cc1ccc(-n2ncc3c(N4CCOCC4)ncnc32)c(C)c1	-3	56*
CC1=NN(C(=S)c2ccc(C)cc2)C(C)(O)C1CC(C)C (stereo not drawn)	.	76*
COc1ccc(C2=N/C(=C\C(Cl)=C\c3ccccc3)C(=O)O2)cc1OC	0	23
CC1(C)C(C=C(Cl)Cl)C1C(=O)Nc1sc2c(c1C#N)CCCC2 (stereo not drawn)	92*	-2
Cc1c(CC(Cl)(Cl)Cl)c2c(n1-c1ccccc1[N+](=O)[O-])CCCC2=O	-6	33
CNC(=O)N1CCCN(C2CCN(Cc3ccc(F)cc3)C2=O)CC1 (stereo not drawn)	1	1
Cn1c(=O)[nH]c(=O)c2c1ncn2CCNC1=NCCCCC1	3	-4
O=C(c1ccsc1)N1CCCC(c2ccnc(Nc3cccc(F)c3)n2)C1 (stereo not drawn)	-2	67*
CCCCN(CC)CCCNC(=O)C1CCN(c2nc3ccc(OC)cc3s2)CC1	-1	1
SMILES	Pf apPOL block	mHTT CaM bind
CCC(=O)N1CCCN(C(=O)CN2CCc3sccc3C2c2ccccc2)CC1 (stereo not drawn)	-2	15
CCCSc1nnc2c(n1)OC(c1cccnc1)Nc1ccccc1-2 (stereo not drawn)	52*	0
O=C(Cn1ccc2ccccc21)N1CCC(COCc2ccccc2)CC1	-16	58*
Cc1ccc(NC(=O)CCCc2ccccc2)cc1C	-3	-28
Cc1ccc(C(C(=O)Nc2ccc(C(C)C)cc2)N(Cc2ccco2)C(=O)c2cnccn2)cc1 (stereo not drawn)	-9	69*
COc1ccc(-c2nc3n(n2)C(c2ccc(OC)c(OC)c2)C2=C(CCCC2=O)N3)cc1 (stereo not drawn)	-1	16
O=[N+]([O-])c1ccc(S(=O)(=O)N2CCCCCC2)cc1	3	2
